Results taken from PubChem BioAssay (EPA / NIEHS).
Results filed as inconclusive are left out. Active and inactive are the calls of the source. The calls were made as follows, unless noted: active = hit-call score of the fitted dose curve at least 0.9, where 1 is the maximum; inconclusive = response in the unintended direction; inactive = score below 0.9.

Tests used:
[1] = read-out: ABC Transporter (ABCB11), ABCB11 (gene 8647); assay: CLD_ABCB11_24hr: CellzDirect (CLD) Gene Expression Assay for ABC Transporter (ABCB11) at 24 hours (AID 2283674; active = hit-call score of the fitted dose curve at least 0.9, where 1 is the maximum; inactive = score below 0.9)
In short: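 Primary human hepatocytes were dosed daily for two days, with 0.2% DMSO vehicle. ABCB11 mRNA induction was measured at 24 hours by quantitative nuclease protection assay with chemiluminescence. Gain of signal was fitted relative to DMSO.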

[2] = CLD_ACTIN_6hr: CellzDirect (CLD) Gene Expression Assay for Baseline Control (Actin) at 6 hours (AID 2283676);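 also: active means increased actin mRNA relative to DMSO vehicle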
In short: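 Primary human hepatocytes dosed with fresh chemical solutions (vehicle 0.2% DMSO), harvested at 6 h. Actin mRNA quantified by quantitative nuclease protection assay with chemiluminescent read-out, as background control relative to DMSO.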

[3] = read-out: Cytochrome P450 2B6 (Homo sapiens) (UniProt P20813); assay: CLD_CYP2B6_6hr: CellzDirect (CLD) Gene Expression Assay for xenobiotic metabolism (CYP2B6) at 6 hours (AID 2283677);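 also: actives raise CYP2B6 transcript above DMSO baseline so AC50 marks an inducer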
In short: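 Primary human hepatocytes dosed with chemicals at multiple concentrations, vehicle 0.2% DMSO; CYP2B6 mRNA induction measured 6 h after dosing by quantitative nuclease protection assay with chemiluminescence, gain of signal fitted relative to DMSO.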

[4] = read-out: Cytochrome P450 2C19 (Homo sapiens) (UniProt P33261); assay: CLD_CYP2C19_6hr: CellzDirect (CLD) Gene Expression Assay for xenobiotic metabolism (CYP2C19) at 6 hours (AID 2283678)
In short: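 Primary human hepatocytes from two donor preparations were dosed daily, with 0.2% DMSO as vehicle, and harvested 6 h after dosing. CYP2C19 mRNA induction was measured by qNPA chemiluminescence and fitted as gain of signal against DMSO.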

[5] = CCTE_Padilla_ZF_144hpf_TERATOSCORE: (Legacy) CCTE's 144 Hour Post-fertilization zebrafish Assay Teratoscore, Padilla Lab (AID 2283679; active = hit-call score of the fitted dose curve at least 0.9, where 1 is the maximum; inactive = score below 0.9;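 as to AC50: zebrafish embryos with chorions exposed by immersion from 6-8 hpf to 5 dpf with daily renewal; teratogenicity score from eye scoring of death hatching and malformations at 144 hpf; higher score means more developmental defects relative to DMSO baseline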)
In short: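 Larvae scored by eye at 144 hpf for death, hatching and malformations after a day in clean Hanks'. Before that, daily-renewed exposure at 80 uM (0.4% DMSO, 26C) from roughly 6-8 hpf through 5 dpf, 4 embryos per chemical.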

[6] = read-out: Cytochrome P450 3A4 (Homo sapiens) (UniProt P08684); assay: CLD_CYP3A4_6hr: CellzDirect (CLD) Gene Expression Assay for xenobiotic metabolism (CYP3A4) at 6 hours (AID 2283680)
In short: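 Primary human hepatocytes (two donor preparations) dosed; CYP3A4 mRNA harvested at 6 h and quantified by qNPA chemiluminescence. Gain of signal fitted against 0.2% DMSO vehicle; cytotoxicity flagged by phase-contrast morphology.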

[7] = read-out: xenobiotic metabolism (CYP1A2), CYP1A2 (gene 1544); assay: CLD_CYP1A2_24hr: CellzDirect (CLD) Gene Expression Assay for xenobiotic metabolism (CYP1A2) at 24 hours (AID 2283683)
In short: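 Primary human hepatocytes from two donor preparations dosed daily with multiple concentrations of chemical, 0.2% DMSO vehicle. CYP1A2 mRNA at 24 h quantified by qNPA chemiluminescence; gain of signal analyzed relative to DMSO. Cytotoxicity flagged by phase-contrast morphology.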

[8] = read-out: ABC Transporter (ABCB1), ABCB1 (gene 5243); assay: CLD_ABCB1_24hr: CellzDirect (CLD) Gene Expression Assay for ABC Transporter (ABCB1) at 24 hours (AID 2283684)
In short: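 Primary human hepatocytes, two donor preparations, dosed daily with fresh solutions; vehicle 0.2% DMSO; harvested at 24 h. ABCB1 mRNA measured by quantitative nuclease protection assay (chemiluminescence); morphology-based cytotoxicity annotated.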

[9] = read-out: Broad substrate specificity ATP-binding cassette transporter ABCG2 (Homo sapiens) (UniProt Q9UNQ0); assay: CLD_ABCG2_24hr: CellzDirect (CLD) Gene Expression Assay for ABC Transporter (ABCG2) at 24 hours (AID 2283685)
In short: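 Primary human hepatocytes were dosed daily with ToxCast chemicals at multiple concentrations (vehicle 0.2% DMSO). ABCG2 mRNA was measured at 24 h by qNPA chemiluminescence; induction was scored as gain of signal versus DMSO.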

[10] = read-out: Cytochrome P450 2B6 (Homo sapiens) (UniProt P20813); assay: CLD_CYP2B6_24hr: CellzDirect (CLD) Gene Expression Assay for xenobiotic metabolism (CYP2B6) at 24 hours (AID 2283686)
In short: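 Primary human hepatocytes dosed daily for two days with fresh solutions, harvested at 24 hours; mRNA induction quantified by qNPA chemiluminescence, gain of signal vs 0.2% DMSO vehicle. Cytotoxicity annotated from phase-contrast morphology.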

[11] = read-out: Cytochrome P450 2C19 (Homo sapiens) (UniProt P33261); assay: CLD_CYP2C19_24hr: CellzDirect (CLD) Gene Expression Assay for xenobiotic metabolism (CYP2C19) at 24 hours (AID 2283687);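 also: activity means mRNA induction above DMSO vehicle baseline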
In short: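 Primary human hepatocytes (two donor preparations) dosed daily with fresh test chemical in 0.2% DMSO vehicle; CYP2C19 mRNA induction measured at 24 h by quantitative nuclease protection assay with chemiluminescence, fitted for gain of signal versus DMSO.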

[12] = read-out: Cytochrome P450 3A4 (Homo sapiens) (UniProt P08684); assay: CLD_CYP3A4_24hr: CellzDirect (CLD) Gene Expression Assay for xenobiotic metabolism (CYP3A4) at 24 hours (AID 2283689)
In short: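 Primary human hepatocytes from two donors dosed daily with fresh compound for two days, 0.2% DMSO vehicle. CYP3A4 mRNA at 24 hr by qNPA chemiluminescence; gain-of-signal fit versus DMSO, cytotoxicity flagged by morphology.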

[13] = read-out: organic anion transporter (SLCO1B1), SLCO1B1 (gene 10599); assay: CLD_SLCO1B1_24hr: CellzDirect (CLD) Gene Expression Assay for organic anion transporter (SLCO1B1) at 24 hours (AID 2283690)
In short: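 Primary human hepatocytes (two donor preparations) dosed daily for two days with chemicals at multiple concentrations, 0.2% DMSO vehicle. SLCO1B1 mRNA at 24 h measured by qNPA chemiluminescence; induction fitted relative to DMSO.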

[14] = read-out: sulfotransferase (SULT2A), SULT2A1 (gene 6822); assay: CLD_SULT2A_24hr: CellzDirect (CLD) Gene Expression Assay for sulfotransferase (SULT2A) at 24 hours (AID 2283694)
In short: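 Primary human hepatocytes from two donor preparations were dosed daily with fresh solutions, vehicle 0.2% DMSO. At 24 h, lysates went to quantitative nuclease protection (qNPA) with S1 digestion and chemiluminescent readout. Cytotoxicity was annotated from phase-contrast morphology.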

[15] = read-out: Glyceraldehyde-3-phosphate dehydrogenase (Homo sapiens) (UniProt P04406); assay: CLD_GAPDH_6hr: CellzDirect (CLD) Gene Expression Assay for Baseline Control (Glyceraldehyde 3-phosphate dehydrogenase) at 6 hours (AID 2283681);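 also: active means increased signal relative to DMSO vehicle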
In short: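 Primary human hepatocytes from two donor preparations, dosed at multiple concentrations with 0.2% DMSO vehicle; GAPDH mRNA measured 6 h after dosing by chemiluminescent quantitative nuclease protection assay (qNPA) on denatured lysates. Serves as background control; cytotoxicity annotated by morphology.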

[16] = read-out: Glyceraldehyde-3-phosphate dehydrogenase (Homo sapiens) (UniProt P04406); assay: CLD_GAPDH_24hr: CellzDirect (CLD) Gene Expression Assay for Baseline Control (Glyceraldehyde 3-phosphate dehydrogenase) at 24 hours (AID 2283692)
In short: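 Primary human hepatocytes (two donor preparations) dosed daily for two days, 0.2% DMSO vehicle; GAPDH mRNA measured at 24 h by qNPA chemiluminescence as a background control, gain-of-signal fitted against DMSO.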

[17] = read-out: ABC Transporter (ABCB11), ABCB11 (gene 8647); assay: CLD_ABCB11_6hr: CellzDirect (CLD) Gene Expression Assay for ABC Transporter (ABCB11) at 6 hours (AID 2283675);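 also: hits raise ABCB11 mRNA level so AC50 marks induction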
In short: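 Human primary hepatocytes (two donor preparations) given fresh chemical daily at multiple concentrations, vehicle 0.2% DMSO. ABCB11 mRNA induction measured 6 h after dosing by qNPA chemiluminescence versus DMSO; cytotoxicity annotated from morphology.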

[18] = read-out: ABC Transporter (ABCB1), ABCB1 (gene 5243); assay: CLD_ABCB1_48hr: CellzDirect (CLD) Gene Expression Assay for ABC Transporter (ABCB1) at 48 hours (AID 2283695)
In short: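 Primary human hepatocytes from two donor preparations dosed daily on two consecutive days with 0.2% DMSO vehicle. Harvest at 48 h. ABCB1 mRNA quantified by qNPA with chemiluminescence and fitted for gain of signal versus DMSO.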

Measured: AC50

Chain of Cytochrome P450 3A4 (Homo sapiens) (P08684 whole entry, looked up): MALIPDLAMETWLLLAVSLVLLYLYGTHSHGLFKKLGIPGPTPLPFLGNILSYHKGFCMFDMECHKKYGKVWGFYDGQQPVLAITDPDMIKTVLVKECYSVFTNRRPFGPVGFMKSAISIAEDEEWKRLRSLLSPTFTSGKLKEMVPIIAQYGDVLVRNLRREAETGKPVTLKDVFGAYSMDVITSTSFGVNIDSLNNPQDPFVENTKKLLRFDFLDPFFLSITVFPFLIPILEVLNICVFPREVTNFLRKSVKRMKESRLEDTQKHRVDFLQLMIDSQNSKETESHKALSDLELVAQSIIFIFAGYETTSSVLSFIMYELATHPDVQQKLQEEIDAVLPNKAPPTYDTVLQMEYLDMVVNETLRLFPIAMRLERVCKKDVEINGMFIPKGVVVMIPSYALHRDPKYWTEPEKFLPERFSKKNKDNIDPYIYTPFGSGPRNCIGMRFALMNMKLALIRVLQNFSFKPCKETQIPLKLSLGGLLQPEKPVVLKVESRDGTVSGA
Chain of Broad substrate specificity ATP-binding cassette transporter ABCG2 (Homo sapiens) (Q9UNQ0 whole entry, looked up): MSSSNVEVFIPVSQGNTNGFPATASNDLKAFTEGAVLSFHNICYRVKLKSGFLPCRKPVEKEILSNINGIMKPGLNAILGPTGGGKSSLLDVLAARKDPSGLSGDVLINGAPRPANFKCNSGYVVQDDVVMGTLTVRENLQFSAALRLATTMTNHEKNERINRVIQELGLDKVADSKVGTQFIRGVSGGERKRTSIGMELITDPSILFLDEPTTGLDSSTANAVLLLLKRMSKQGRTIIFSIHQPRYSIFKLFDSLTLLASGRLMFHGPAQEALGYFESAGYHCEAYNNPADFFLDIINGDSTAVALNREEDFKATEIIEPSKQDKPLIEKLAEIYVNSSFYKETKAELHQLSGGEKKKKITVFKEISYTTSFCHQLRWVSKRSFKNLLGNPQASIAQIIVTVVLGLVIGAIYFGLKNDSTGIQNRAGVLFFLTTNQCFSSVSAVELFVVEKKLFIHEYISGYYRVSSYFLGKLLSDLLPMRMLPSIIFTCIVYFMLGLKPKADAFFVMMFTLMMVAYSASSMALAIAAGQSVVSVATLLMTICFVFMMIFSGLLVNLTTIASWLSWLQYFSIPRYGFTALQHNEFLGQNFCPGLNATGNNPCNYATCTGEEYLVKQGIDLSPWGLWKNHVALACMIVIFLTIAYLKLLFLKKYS
Chain of Cytochrome P450 2C19 (Homo sapiens) (P33261 whole entry, looked up): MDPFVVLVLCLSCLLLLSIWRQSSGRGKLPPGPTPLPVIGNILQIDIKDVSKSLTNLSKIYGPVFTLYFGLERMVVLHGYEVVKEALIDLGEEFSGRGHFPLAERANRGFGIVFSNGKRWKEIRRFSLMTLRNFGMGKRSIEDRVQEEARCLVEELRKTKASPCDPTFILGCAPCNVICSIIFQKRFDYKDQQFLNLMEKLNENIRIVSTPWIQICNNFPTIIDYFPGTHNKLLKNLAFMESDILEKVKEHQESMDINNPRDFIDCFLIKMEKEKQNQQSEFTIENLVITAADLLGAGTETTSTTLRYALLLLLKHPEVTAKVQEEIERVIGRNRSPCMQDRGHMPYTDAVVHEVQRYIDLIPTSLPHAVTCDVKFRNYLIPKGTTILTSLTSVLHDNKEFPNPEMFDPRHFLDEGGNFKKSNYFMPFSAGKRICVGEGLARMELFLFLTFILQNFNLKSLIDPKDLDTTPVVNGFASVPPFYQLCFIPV
Chain of Glyceraldehyde-3-phosphate dehydrogenase (Homo sapiens) (P04406 whole entry, looked up): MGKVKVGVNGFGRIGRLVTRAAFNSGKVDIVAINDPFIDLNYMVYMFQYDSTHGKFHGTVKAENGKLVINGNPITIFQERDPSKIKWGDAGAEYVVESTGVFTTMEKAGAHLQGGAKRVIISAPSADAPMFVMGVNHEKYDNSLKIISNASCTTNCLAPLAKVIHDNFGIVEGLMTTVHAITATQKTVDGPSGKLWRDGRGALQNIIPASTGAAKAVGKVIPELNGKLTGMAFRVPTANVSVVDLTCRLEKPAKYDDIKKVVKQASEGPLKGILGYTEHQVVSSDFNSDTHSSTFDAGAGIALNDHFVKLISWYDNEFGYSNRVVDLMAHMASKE

CCOP(=S)(OCC)SCCSCC
active: [3] 14.1 µM | [7] 6.62 µM | [10] 3.91 µM | [12] 20 µM
not listed: [15] | [16] | [17] | [18]
inactive: all other assays above

CCC(=NOC/C=C/Cl)C1=C(O)CC(C2CCOCC2)CC1=O (centres undefined)
not listed: [6] | [9] | [11] | [13] | [14] | [17] | [18]
inactive: all other assays above

CCCCSP(=O)(SCCCC)SCCCC
active: [3] 1.9 µM | [5] 0.205 µM | [7] 2.48 µM | [10] 1.9 µM | [12] 1.9 µM
not listed: [1] | [4] | [6] | [16] | [18]
inactive: all other assays above

CCCCOC(=O)[C@@H](C)Oc1ccc(Oc2ccc(C#N)cc2F)cc1
active: [5] 2.1 µM
not listed: [6] | [7] | [9] | [13] | [17]
inactive: all other assays above

CCCOc1nn(C(=O)NS(=O)(=O)c2ccccc2C(=O)OC)c(=O)n1C
active: [12] 9.43 µM
not listed: [6] | [7] | [8] | [9] | [11] | [17]
inactive: all other assays above

CC(=NC#N)N(C)Cc1ccc(Cl)nc1
not listed: [6] | [7] | [16] | [17] | [18]
inactive: all other assays above

N#CSCSC#N
active: [5] 5.18 µM
not listed: [4] | [6] | [7] | [11] | [13] | [17] | [18]
inactive: all other assays above

COc1cccc(C(=O)NN(C(=O)c2cc(C)cc(C)c2)C(C)(C)C)c1C
active: [3] 1.29 µM | [7] 32.6 µM | [10] 2.35 µM | [12] 3.74 µM
inactive: [1] | [4] | [5] | [8] | [9] | [11] | [13] | [14]
